From PubChem BioAssay AID1835 (Johns Hopkins Ion Channel Center, 2009)
Hit rate of the full screen: of about 2,400 compounds, about 750 (31%) were called active. The list shows a part of the results. Unmarked numbers belong to inactive results.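 The calls were made as follows: active = median signal gain over dofetilide-blocked control wells reaching their mean plus 3 SD, so readout 1 at least 0; inactive = the rest.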

Each compound was assayed against Voltage-gated inwardly rectifying potassium channel KCNH2 (Homo sapiens) (UniProt Q12809) (assay: hERG protection against dofetilide inhibition, confirmation, cell-based, thallium flux, duplicate retest, dofetilide IC70 (AID 1835)). Conditions: hERG cell line, FluxOR thallium flux, dofetilide-blocked; at 10 µM; stronger effect = higher value.
Voltage-gated inwardly rectifying potassium channel KCNH2 (Homo sapiens), sequence (Q12809 whole entry, looked up): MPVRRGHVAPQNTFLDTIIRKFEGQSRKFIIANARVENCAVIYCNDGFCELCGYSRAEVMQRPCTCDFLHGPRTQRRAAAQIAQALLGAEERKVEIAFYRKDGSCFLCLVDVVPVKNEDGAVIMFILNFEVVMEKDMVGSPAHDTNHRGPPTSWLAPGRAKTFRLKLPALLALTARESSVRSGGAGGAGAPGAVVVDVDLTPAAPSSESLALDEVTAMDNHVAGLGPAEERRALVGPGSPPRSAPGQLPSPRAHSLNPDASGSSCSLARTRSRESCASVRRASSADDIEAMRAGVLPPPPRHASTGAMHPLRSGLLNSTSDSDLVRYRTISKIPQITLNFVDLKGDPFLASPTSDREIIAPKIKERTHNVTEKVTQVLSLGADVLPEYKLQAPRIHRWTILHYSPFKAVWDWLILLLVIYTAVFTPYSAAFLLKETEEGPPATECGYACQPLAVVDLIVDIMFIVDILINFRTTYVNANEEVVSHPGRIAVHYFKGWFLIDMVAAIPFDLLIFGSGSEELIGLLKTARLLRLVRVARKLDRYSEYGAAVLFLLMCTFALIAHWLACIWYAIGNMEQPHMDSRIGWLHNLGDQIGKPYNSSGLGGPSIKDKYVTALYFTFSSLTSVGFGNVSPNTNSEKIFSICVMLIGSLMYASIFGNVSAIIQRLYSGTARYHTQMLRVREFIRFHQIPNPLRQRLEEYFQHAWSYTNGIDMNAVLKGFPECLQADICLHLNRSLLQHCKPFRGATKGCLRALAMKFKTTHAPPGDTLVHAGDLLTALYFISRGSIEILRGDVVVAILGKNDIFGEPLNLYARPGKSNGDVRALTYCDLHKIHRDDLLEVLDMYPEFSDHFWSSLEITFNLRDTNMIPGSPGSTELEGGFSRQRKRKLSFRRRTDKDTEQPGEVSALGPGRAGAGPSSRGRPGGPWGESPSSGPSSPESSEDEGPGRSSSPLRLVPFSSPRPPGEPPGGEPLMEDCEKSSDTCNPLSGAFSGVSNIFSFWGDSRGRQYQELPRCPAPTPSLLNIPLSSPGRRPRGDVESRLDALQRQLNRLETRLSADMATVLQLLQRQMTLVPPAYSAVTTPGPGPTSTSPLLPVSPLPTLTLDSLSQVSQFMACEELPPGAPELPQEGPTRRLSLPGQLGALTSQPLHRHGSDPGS

Structure (SMILES) | activity increase over dofetilide control, less the hit threshold
CCOC(=O)C(=CNc1ccc(OC)cc1[N+](=O)[O-])C(=O)OCC | -10%
Cc1ccc(OCC(=O)NC(=S)Nc2ccc(Br)cn2)cc1 | 13% (active)
CN(C)c1ccc(NC(=O)CCCc2ccccc2)cc1 | -19%
CCC(C)n1c(=S)[nH]c2ccccc2c1=O (stereo unspecified) | 14% (active)
COc1ccc(C(=O)NC(=S)N(C)C2CCCCC2)cc1 | -2%
O=S(=O)(NCc1ccc(Cl)cc1Cl)c1ccc(N2CCOCC2)nc1 | -25%
Cc1onc(-c2ccccc2)c1C(=O)NC(=S)Nc1sc2c(c1C#N)CCC(C)C2 (stereo unspecified) | 24% (active)
CN(c1ccccc1)S(=O)(=O)c1ccc(Cl)c(C(=O)Nc2nn[nH]n2)c1 | -4%
C=CCc1cccc(C2Nc3ccccc3C(=O)N2O)c1O (stereo unspecified) | 1% (active)
O=C(NC(=S)N1CCN(c2ccc(F)cc2)CC1)c1cccs1 | 25% (active)
Cc1ccc2c(CN3CCOCC3)cc(=O)oc2c1 | -14%
Cc1ccc(S(=O)(=O)NC(=S)NC2CCCCC2)cc1 | 3% (active)
S=c1[nH]nc(-c2ccco2)n1/N=C/C(Cl)=C/c1ccccc1 | -14%
CC(=O)Nc1nc2c(F)cccc2s1 | -15%
N=c1sccn1CC(=O)Nc1ccccc1Cc1ccccc1 | -7%
O=C(CC(=O)c1ccccc1O)c1cccc(F)c1 | -6%
O=C(NC(=S)N1CCCC1)c1ccc(Cl)cc1 | 0%
CC(Nc1ccc(F)cc1)=[N+](C)CCNS(=O)(=O)c1ccc(Cl)cc1 | -3%
CCOC(=O)NC(=S)Nc1ccc(C(C)(C)C)cc1Br | 23% (active)
Cc1occc1C(=O)Nc1cccc([N+](=O)[O-])c1 | -20%
Nc1nc(Br)c2c(F)cccc2c1-c1ccc(Cl)cc1 | -6%
C=C(C)CSc1nnc2[nH]c(=O)cc(N)n12 | -19%
Oc1oc(-c2cccc3ccccc23)nc1/C=N/c1nccs1 | 4% (active)
O=S(=O)(Nc1ccc(O)c2ccccc12)c1ccc(F)cc1 | -58%
CCOC(=O)c1c(NC(=O)/C=C/c2ccco2)sc(C)c1C | -14%
NC(=O)Cn1c2[n+](c3ccccc31)CC(O)CS2 (stereo unspecified) | -24%

Structure (SMILES) | activity increase over dofetilide control, less the hit threshold
COc1cc(-c2nnc(SCC(=O)O)n2-c2ccccc2)cc(OC)c1OC | -9%
CCC1(C)CC2(CCCN(CCC(=O)c3ccccc3)C2)CCO1 (stereo unspecified) | -34%
O=C(Nn1cnnc1)c1ccncc1 | -14%
CC(C)(C)c1cc(CCC(=O)NCc2ccncc2)cc(C(C)(C)C)c1O | -11%
CCO/C=C1\N=C(c2ccc(F)cc2)OC1=O | -5%
Cn1c(=O)c(Sc2ccccc2)c(O)c2ccccc21 | 2% (active)
CCN(CC)C(=S)NC(=O)c1ccc(OC)c(Br)c1 | 11% (active)
O=C(NCCCN1CCOCC1)c1ccc(CS(=O)(=O)Cc2ccccc2Cl)o1 | -11%
O=C(CN1C(=O)COc2ccccc21)NNC(=O)Nc1ccccc1F | -22%
COc1cc(OC)cc(C(=O)NNC(=O)C(=O)Nc2cc(OC)c(Cl)cc2OC)c1 | 68% (active)
CC(=O)c1c(N2CCN(Cc3ccccc3)CC2)[nH]c(-c2ccccc2)nc1=S | 15% (active)
O=C(c1cccs1)N1CCN=C1SCc1ccccc1 | -20%
Oc1ccc2[nH]cnc2c1CN1CCCCC1 | -18%
Cc1cccc(C)c1NC(=S)NC(=O)c1ccc(Br)o1 | 73% (active)
Cc1cc(-c2csc3nc[nH]c(=S)c23)cc(C)c1C | 14% (active)
CCC1(c2ccccc2)NC(=S)N(c2ccc(C)c(C)c2)N1 (stereo unspecified) | 86% (active)
CCOC(=O)c1c(CC(C)C)csc1NC(=O)c1ccccc1C(=O)O | -13%
COc1cccc(C=NCCCN=Cc2cccc(OC)c2O)c1O | 9% (active)
Cc1nc2ccc(C(=O)O)cc2[nH]1 | -12%
Cc1ccc2nc(NC(=S)NC(=O)c3ccco3)sc2c1 | 50% (active)
Cc1cccc(NC(=O)CCNC(=O)c2ccco2)c1C | -13%
N/C(=N\OCc1ccccc1)c1nonc1N | -16%
O=C(CNC(=O)c1ccccc1)NCc1ccc(Cl)cc1 | -8%
Fc1cccc2sc(Nc3nnc(-c4ccco4)o3)nc12 | 3% (active)
COc1cc(CCC(=O)NNC(=O)c2ccc(C)cc2)cc(OC)c1OC | -3%
